Assay results from the supplement of paper PMC10849652.
Of roughly 7,900 targets only a part is listed; those with a hit were picked by preference. About 0.6% of all pairs of compound and target were hits. A number with no mark means an inactive call.

How the values were obtained:
Assay in all cases: log2 fold change, soluble protein after heating vs DMSO (PISA); higher = thermal stabilisation; K562 cells, 10 uM, 30 min; active = over 0.2 and 3.5 SD of the protein, either way, in both replicates (recomputed)
[1] = compound: NC(=O)Nc1cc(-c2cccc(F)c2)sc1C(=O)N[C@H]1CCCNC1
In short: (§1)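 Soluble protein was quantified by TMTpro 16plex LC-MS/MS after channel sums were equalised. It was obtained as the supernatant after 21,000xg for 90 min from pooled aliquots of K562 cells (2×10^6 cells/mL, 10 μM compound, 30 min) heated for 3 min across 48°C-58°C and extracted in PBS with 0.5% NP-40 at 4°C. Thermal stability values are relative to control samples and come from duplicates. They are given as log2 fold changes.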

[2] = compound: NC(=O)c1cnc(N[C@@H]2CCCC[C@@H]2N)nc1Nc1cccc(-n2nccn2)c1
In short: as §1

[3] = compound: NC1(c2ccc(-c3nc4ccn5c(=O)[nH]nc5c4cc3-c3ccccc3)cc2)CCC1
In short: as §1

[4] = compound: NCC(=O)Nc1ccc(-n2nc(C(F)(F)F)cc2-c2ccc3c(ccc4ccccc43)c2)cc1
In short: as §1

entinostat = compound: Nc1ccccc1NC(=O)c1ccc(CNC(=O)OCc2cccnc2)cc1 [entinostat]
In short: as §1

vorinostat = compound: O=C(CCCCCCC(=O)Nc1ccccc1)NO [vorinostat]
In short: as §1

citarinostat = compound: O=C(CCCCCCNC(=O)c1cnc(N(c2ccccc2)c2ccccc2Cl)nc1)NO [citarinostat]
In short: as §1

silmitasertib = compound: O=C(O)c1ccc2c(c1)nc(Nc1cccc(Cl)c1)c1ccncc12 [silmitasertib]
In short: as §1

[5] = compound: O=C1NC(=O)C(c2cnc3ccccn23)=C1c1cn2c3c(cc(F)cc13)CN(C(=O)N1CCCCC1)CC2
In short: as §1

[6] = compound: c1cc(OCCN2CCCCC2)cc(-c2n[nH]c3ccc(-c4nnc[nH]4)cc23)c1
In short: as §1

entospletinib = compound: c1cn2cc(-c3ccc4cn[nH]c4c3)nc(Nc3ccc(N4CCOCC4)cc3)c2n1 [entospletinib]
In short: as §1

Sequence of UniProt Q6P3S6 (Q6P3S6 whole entry, looked up): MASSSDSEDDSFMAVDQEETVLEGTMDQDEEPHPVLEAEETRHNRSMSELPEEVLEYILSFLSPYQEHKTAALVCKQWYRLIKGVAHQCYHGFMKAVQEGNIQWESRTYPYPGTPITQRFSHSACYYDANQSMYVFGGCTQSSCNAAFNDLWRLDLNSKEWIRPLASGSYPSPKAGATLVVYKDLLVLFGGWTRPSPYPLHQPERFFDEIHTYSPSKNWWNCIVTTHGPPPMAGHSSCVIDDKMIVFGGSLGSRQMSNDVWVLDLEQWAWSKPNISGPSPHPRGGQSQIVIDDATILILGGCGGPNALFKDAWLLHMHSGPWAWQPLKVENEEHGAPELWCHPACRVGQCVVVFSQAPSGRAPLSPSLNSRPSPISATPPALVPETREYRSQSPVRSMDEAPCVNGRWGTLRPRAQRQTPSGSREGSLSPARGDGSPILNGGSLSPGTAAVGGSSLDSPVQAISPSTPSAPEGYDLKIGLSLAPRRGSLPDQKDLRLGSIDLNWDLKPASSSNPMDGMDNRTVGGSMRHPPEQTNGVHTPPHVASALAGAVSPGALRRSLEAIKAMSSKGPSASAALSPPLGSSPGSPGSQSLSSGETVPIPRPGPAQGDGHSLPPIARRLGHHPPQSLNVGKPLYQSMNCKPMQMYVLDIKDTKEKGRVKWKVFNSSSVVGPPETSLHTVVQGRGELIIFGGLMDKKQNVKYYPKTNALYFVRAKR
Sequence of UniProt Q6Y7W6 (Q6Y7W6 whole entry, looked up): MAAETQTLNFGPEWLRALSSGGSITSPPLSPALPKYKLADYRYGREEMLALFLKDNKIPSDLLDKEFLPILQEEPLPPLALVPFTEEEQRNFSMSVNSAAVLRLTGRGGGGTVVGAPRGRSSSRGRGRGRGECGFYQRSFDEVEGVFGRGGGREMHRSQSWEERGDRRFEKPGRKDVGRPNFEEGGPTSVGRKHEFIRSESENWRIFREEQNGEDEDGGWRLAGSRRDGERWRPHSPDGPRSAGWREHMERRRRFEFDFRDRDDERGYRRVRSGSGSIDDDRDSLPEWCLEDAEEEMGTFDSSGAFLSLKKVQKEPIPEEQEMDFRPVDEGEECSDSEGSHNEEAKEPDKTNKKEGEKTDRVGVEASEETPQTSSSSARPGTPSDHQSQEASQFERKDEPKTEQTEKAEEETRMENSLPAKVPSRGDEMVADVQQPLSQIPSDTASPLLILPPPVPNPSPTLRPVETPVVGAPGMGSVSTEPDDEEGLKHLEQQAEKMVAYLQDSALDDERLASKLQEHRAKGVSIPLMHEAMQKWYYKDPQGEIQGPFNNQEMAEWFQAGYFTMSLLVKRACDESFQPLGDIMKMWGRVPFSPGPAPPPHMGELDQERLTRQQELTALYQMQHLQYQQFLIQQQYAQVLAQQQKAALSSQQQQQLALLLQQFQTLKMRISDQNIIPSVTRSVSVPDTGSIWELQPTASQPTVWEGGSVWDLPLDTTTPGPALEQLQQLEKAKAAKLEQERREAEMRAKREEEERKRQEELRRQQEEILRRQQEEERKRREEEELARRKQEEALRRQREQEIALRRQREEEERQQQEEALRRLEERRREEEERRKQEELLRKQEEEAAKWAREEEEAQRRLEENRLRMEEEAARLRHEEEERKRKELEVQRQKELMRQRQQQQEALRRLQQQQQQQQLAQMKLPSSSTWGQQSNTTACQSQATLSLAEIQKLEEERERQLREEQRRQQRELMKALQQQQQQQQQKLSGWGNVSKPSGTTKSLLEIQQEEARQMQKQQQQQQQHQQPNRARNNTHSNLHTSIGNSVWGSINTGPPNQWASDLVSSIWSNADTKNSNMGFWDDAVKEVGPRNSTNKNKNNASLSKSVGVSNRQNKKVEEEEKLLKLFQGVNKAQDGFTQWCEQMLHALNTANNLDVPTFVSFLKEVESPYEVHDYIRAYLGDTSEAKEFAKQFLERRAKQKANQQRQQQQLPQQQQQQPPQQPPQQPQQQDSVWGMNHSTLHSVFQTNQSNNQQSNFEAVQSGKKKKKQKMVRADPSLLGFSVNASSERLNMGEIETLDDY
Sequence of UniProt P08754 (P08754 whole entry, looked up): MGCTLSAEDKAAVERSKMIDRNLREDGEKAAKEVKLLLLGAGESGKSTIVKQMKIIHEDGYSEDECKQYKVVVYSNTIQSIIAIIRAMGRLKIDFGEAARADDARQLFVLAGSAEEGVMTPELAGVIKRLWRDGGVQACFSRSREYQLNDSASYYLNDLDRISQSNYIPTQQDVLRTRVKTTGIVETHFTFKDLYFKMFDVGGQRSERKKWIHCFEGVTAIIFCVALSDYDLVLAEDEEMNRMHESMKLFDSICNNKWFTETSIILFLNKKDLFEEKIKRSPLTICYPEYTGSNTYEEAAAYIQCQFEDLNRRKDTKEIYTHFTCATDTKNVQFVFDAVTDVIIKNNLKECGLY
Sequence of UniProt P49356 (P49356 whole entry, looked up): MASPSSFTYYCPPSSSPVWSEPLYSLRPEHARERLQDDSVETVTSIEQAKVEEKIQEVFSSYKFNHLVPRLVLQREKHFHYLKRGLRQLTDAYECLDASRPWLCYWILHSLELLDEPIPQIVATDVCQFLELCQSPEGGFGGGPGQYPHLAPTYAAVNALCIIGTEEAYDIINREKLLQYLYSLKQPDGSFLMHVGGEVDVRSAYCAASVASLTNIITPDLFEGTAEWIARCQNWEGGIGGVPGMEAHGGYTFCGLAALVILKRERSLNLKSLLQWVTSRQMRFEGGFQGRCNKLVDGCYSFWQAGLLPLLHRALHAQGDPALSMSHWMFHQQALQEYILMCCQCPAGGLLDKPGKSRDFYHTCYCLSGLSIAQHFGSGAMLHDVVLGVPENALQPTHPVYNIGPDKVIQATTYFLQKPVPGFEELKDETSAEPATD
Sequence of UniProt Q8TEQ6 (Q8TEQ6 whole entry, looked up): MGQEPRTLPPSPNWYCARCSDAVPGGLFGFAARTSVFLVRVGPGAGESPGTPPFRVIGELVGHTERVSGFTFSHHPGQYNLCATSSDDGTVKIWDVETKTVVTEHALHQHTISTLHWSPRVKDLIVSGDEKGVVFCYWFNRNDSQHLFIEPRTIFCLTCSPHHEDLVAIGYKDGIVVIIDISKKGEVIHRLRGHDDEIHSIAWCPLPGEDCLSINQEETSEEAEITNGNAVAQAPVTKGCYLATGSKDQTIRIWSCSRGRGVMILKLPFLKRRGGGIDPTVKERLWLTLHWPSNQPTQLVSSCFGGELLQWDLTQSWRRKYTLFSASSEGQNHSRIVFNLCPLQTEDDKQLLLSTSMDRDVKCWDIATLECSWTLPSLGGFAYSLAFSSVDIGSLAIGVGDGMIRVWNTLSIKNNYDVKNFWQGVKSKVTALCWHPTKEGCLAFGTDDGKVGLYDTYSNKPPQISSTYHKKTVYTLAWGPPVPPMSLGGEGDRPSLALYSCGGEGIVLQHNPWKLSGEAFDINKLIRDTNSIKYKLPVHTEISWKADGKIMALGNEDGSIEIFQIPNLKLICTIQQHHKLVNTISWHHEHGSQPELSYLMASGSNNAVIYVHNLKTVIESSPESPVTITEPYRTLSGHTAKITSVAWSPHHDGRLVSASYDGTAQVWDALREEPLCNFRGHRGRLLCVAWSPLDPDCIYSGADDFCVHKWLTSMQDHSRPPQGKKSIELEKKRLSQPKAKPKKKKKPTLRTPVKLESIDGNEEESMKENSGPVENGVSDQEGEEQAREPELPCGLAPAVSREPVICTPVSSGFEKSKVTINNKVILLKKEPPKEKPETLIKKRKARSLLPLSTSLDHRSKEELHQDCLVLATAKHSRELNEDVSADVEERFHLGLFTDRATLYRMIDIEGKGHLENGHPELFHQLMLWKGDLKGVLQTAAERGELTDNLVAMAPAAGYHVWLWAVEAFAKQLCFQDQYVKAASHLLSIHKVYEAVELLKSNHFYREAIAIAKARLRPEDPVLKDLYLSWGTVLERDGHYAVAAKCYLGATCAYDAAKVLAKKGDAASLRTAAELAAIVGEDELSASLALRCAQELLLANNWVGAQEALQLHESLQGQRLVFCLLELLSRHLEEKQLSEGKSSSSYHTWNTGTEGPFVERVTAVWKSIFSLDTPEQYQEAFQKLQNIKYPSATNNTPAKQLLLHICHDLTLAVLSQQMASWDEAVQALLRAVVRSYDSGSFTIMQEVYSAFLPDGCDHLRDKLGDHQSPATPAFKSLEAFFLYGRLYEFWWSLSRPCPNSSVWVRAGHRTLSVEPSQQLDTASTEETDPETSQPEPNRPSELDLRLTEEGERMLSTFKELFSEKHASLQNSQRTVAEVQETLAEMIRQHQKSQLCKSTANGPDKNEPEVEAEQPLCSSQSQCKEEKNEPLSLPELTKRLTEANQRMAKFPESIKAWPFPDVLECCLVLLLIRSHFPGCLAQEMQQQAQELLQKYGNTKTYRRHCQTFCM
Sequence of UniProt Q01628 (Q01628 whole entry, looked up): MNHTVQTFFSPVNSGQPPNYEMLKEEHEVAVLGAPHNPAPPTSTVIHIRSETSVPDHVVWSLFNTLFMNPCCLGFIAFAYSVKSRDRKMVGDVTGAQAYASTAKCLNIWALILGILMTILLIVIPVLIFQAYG
Sequence of UniProt P52657 (P52657 whole entry, looked up): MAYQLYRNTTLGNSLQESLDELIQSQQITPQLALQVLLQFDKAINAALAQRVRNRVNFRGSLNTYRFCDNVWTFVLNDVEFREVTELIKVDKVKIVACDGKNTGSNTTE
Sequence of UniProt P52597 (P52597 whole entry, looked up): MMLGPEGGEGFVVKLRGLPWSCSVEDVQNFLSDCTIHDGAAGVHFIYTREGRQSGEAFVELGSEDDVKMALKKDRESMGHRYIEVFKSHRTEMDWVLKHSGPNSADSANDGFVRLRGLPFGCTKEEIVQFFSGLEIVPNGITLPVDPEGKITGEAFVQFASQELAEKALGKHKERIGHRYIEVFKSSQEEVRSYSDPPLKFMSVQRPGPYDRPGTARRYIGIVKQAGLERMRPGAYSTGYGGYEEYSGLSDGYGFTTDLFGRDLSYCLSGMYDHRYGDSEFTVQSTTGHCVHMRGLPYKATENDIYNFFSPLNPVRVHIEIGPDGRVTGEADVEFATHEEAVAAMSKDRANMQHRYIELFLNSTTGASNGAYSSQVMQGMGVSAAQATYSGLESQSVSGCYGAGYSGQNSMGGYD

| Target | log2 fold change [1] | log2 fold change [2] | log2 fold change [3] | log2 fold change [4] | log2 fold change (entinostat) | log2 fold change (vorinostat) | log2 fold change (citarinostat) | log2 fold change (silmitasertib) | log2 fold change [5] | log2 fold change [6] | log2 fold change (entospletinib) |
| --- | --- | --- | --- | --- | --- | --- | --- | --- | --- | --- | --- |
| IDI1 isoform 2 (UniProt Q13907) | -0.062 | 0.01 | -0.038 | 0.024 | -0.03 | 0.008 | -0.017 | 0.078 | -0.066 | 0.035 | 0.066 |
| GTF2E1 (UniProt P29083) | -0.038 | -0.118 | -0.122 | -0.198 | 0.054 | 0.095 | 0.073 | 0.06 | -0.134 | -0.124 | -0.048 |
| GIGYF2 (UniProt Q6Y7W6) | -0.102 | -0.062 | -0.046 | -0.079 | 0.024 | 0.103 | 0.06 | -0.004 | -0.016 | -0.065 | -0.02 |
| FBXO7 (UniProt Q9Y3I1) | 0.061 | -0.052 | -0.077 | -0.044 | 0.038 | 0.097 | 0.013 | 0.031 | -0.026 | -0.052 | -0.009 |
| IFITM3 (UniProt Q01628) | -0.074 | 0.1 | -0.089 | 0.14 | 0.008 | – | 0.232 | -0.111 | 0.072 | -0.164 | 0.034 |
| HIP1R (UniProt O75146) | -0.032 | -0.001 | -0.138 | 0.014 | 0.027 | 0.069 | 0.022 | 0 | -0.024 | -0.005 | -0.029 |
| GOLGB1 isoform 2 (UniProt Q14789) | 0.106 | -0.062 | -0.044 | 0.026 | 0.024 | -0.019 | -0.008 | 0.009 | 0.039 | 0.167 | 0.058 |
| GAPVD1 isoform 6 (UniProt Q14C86) | 0.009 | -0.077 | -0.139 | -0.073 | 0.049 | 0.063 | 0.087 | 0.124 | 0.003 | -0.048 | 0.045 |
| GTPBP6 (UniProt O43824) | -0.052 | -0.066 | 0.017 | -0.003 | -0.019 | -0.1 | 0.093 | -0.115 | 0.086 | -0.011 | -0.092 |
| FARS2 (UniProt O95363) | -0.006 | 0.003 | -0.222 | 0.012 | 0.028 | 0.073 | 0.022 | -0.027 | -0.11 | 0.005 | 0.011 |
| GNAI3 (UniProt P08754) | -0.016 | 0.022 | -0.046 | 0.003 | -0.04 | -0.016 | -0.018 | 0.052 | -0.027 | -0.076 | 0.038 |
| GLA (UniProt P06280) | 0.04 | -0.049 | -0.143 | -0.066 | -0.034 | 0.056 | 0.027 | -0.03 | -0.036 | 0.029 | 0.017 |
| GCDH (UniProt Q92947) | 0.015 | 0.031 | 0.052 | 0.006 | -0.002 | 0.103 | 0.025 | -0.05 | -0.019 | 0.009 | -0.026 |
| FNTB (UniProt P49356) | -0.024 | 0.09 | 0.162 | -0.035 | -0.079 | -0.038 | 0.054 | -0.019 | 0.048 | 0.002 | -0.143 |
| GLYR1 (UniProt Q49A26) | -0.023 | 0.034 | -0.032 | 0.112 | -0.049 | 0.027 | 0.011 | -0.015 | -0.009 | -0.135 | 0.041 |
| FANCD2 isoform 1 (UniProt Q9BXW9) | 0.087 | -0.189 | -0.304 | -0.034 | 0.022 | 0.187 | 0.11 | -0.109 | -0.034 | -0.039 | 0.002 |
| ICMT (UniProt O60725) | 0.031 | -0.153 | -0.233 | -0.079 | 0.007 | – | -0.034 | 0.022 | -0.013 | -0.016 | 0.303 |
| GTF2A2 (UniProt P52657) | 0.023 | -0.028 | -0.038 | -0.008 | 0.03 | -0.044 | 0.058 | -0.008 | -0.014 | 0 | 0.014 |
| GCC2 (UniProt Q8IWJ2) | -0.009 | -0.005 | 0.081 | 0.009 | 0.03 | -0.002 | -0.066 | 0.212 | 0.225 | 0.009 | 0.144 |
| GTF2B (UniProt Q00403) | -0.009 | -0.08 | -0.172 | -0.056 | 0.047 | 0.211 | 0.037 | 0.005 | -0.156 | 0.022 | -0.04 |
| GOPC (UniProt Q9HD26) | -0.055 | -0.011 | 0.15 | -0.002 | -0.092 | -0.038 | – | 0.029 | 0.265 | – | – |
| FBXO42 (UniProt Q6P3S6) | -0.048 | -0.087 | -0.176 | 0.061 | -0.028 | -0.03 | -0.001 | 0.006 | 0.013 | -0.026 | -0.049 |
| GEMIN5 (UniProt Q8TEQ6) | -0.011 | -0.018 | -0.133 | -0.015 | 0.029 | -0.046 | -0.065 | 0.009 | -0.057 | -0.034 | 0.058 |
| HNRNPF (UniProt P52597) | -0.015 | 0.014 | -0.11 | -0.027 | 0.137 | 0.154 | 0.07 | 0.074 | -0.104 | -0.048 | 0.046 |
| GSK3B isoform 2 (UniProt P49841) | -0.027 | -0.06 | -0.055 | -0.028 | 0.005 | 0.023 | 0.047 | 0.012 | 0.29 (active) | – | -0.028 |
| GALK1 isoform 2 (UniProt P51570) | 0.357 (active) | 0.066 | -0.087 | 0.141 | 0.171 | 0.094 | 0.111 | -0.063 | 0.049 | 0.11 | -0.103 |
| GDE1 (UniProt Q9NZC3) | -0.001 | 0.058 | 0.094 | -0.01 | -0.065 | – | 0.024 | -0.086 | -0.008 | 0.032 | 0 |
| HDAC2 (UniProt Q92769) | -0.01 | -0.037 | -0.013 | -0.039 | – | – | 1.04 (active) | 0.04 | -0.021 | -0.041 | 0 |
